Assay outcomes (PubChem)
D1 PAM = potentiators of human D1 dopamine receptor | P21728 | HEK293 TREx D1 cells, calcium flux, dopamine EC20 potentiation | potentiation, % at 10 µM | actives 0.036% (n = 360,000) | AID 504651; in the data active = potentiation above about 30%; also: 0% is about no effect
Target sequence (P21728 whole entry, looked up): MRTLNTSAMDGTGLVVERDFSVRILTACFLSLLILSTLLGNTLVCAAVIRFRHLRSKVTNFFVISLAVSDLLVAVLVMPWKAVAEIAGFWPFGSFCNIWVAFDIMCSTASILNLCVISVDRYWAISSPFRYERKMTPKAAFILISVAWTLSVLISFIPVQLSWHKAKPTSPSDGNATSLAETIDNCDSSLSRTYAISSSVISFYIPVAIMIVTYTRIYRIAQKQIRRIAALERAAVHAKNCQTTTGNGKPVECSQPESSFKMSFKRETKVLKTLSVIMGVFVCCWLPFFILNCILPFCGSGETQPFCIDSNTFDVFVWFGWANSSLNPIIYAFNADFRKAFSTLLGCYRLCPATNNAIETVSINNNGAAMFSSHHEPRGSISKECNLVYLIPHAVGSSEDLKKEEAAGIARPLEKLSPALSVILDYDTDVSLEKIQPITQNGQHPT
TRHR ag = agonists of human TRH receptor; P34981; TRHR cells, calcium flux fluo-8, FDSS agonist mode; activation, % at 2 µM; actives 0.18% (n = 360,000); also: 0% is about no effect
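In this calcium-flux screen, cells bearing human TRHR are dye-loaded with fluo-8, baselined for 10 cycles, then exposed to library compounds; positive kinetic calcium responses during the agonist phase mark hits, with TRH as control.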
D1 ag = agonists of human D1 dopamine receptor; P21728; activation, % at 2 µM; actives 1% (n = 360,000); AID 504660; HEK293 T-REx D1 cells, calcium flux, agonist mode; also: 0% is about no effect
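Tetracycline-induced HEK293 TREx D1 cells, force-coupled to calcium signalling, were dye-loaded with a no-wash calcium kit. Compound was pin-added after a 10 s baseline. Fluorescence was read kinetically at 1 cycle/s for 180 s, with calcium rises flagged as agonism.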
D1 antag = human D1 dopamine receptor antagonism; P21728; HEK293 TREx D1 cells, calcium flux, dopamine EC80; stronger effect = lower value; activity change, negative = inhibition, % at 10 µM; actives 3.2% (n = 360,000); in the data active = activity change below about -30%; also: % is scaled to controls: 0 for no effect and ±100 for the full control effect
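Calcium flux readout: force-coupled, inducible Hek293 Trex D1 line, cells induced overnight at 30 C with tetracycline, dye-loaded 30–90 min at RT. Antagonism scored against EC80 dopamine challenge given 180 s after compound.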
TRHR PAM = allosteric enhancers of human TRH receptor. actives 0.66% (n = 360,000). TRHR cells, fluo-8 calcium fluorescence, EC20 TRH enhancement. AID 493056. P34981. enhancement, % at 2 µM; in the data active = enhancement above about 30%; also: 0% is about no effect
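Enhancer read-out: after compound pinning and an initial kinetic agonist-mode read, an EC20 of TRH (10 nM final) was injected and fluo-8 calcium signal (Ex 480/Em 530) followed at 1 s/cycle for 100 cycles in TRHR-expressing cells.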
* = called active by the depositor; · = not tested or not shown; ! = a repeat was not active. Most compounds without a hit are left out; they make up all but 4.7% or so of the library. Rule as the data show it, unless noted: active = activation above about 30%; inactive = the rest.

SMILES	D1 PAM	TRHR ag	D1 ag	D1 antag	TRHR PAM
Cn1c(=O)c2sccc2n2c(CCC(=O)N3CCN(c4ccc(F)cc4)CC3)nnc12	1	-1	-2	-2	10
CCc1noc(-c2ccc(N3CCCCC3)c([N+](=O)[O-])c2)n1	1	1	7	-1	1
COc1ccc(OC)c(S(=O)(=O)NC2CCN(Cc3ccccc3)CC2)c1	8	0	3	-2	-3
Cc1ccc(N2CC(C(=O)OCC(=O)c3ccc([N+](=O)[O-])cc3)CC2=O)cc1 (centres undefined)	·	-1	6	-17	-6
COc1ccc(Cl)cc1NC(=O)C(C)N1Cc2ccccc2C1=O (centres undefined)	9	-1	4	7	8
O=C(Nc1cccc(S(=O)(=O)C(F)F)c1)c1ccc(Cl)c(S(=O)(=O)N2CCOCC2)c1	-2	0	10	-34*	-5
CS(=O)(=O)c1ccc2nc(NC(=O)Nc3ccc(Cl)c(Cl)c3)sc2c1	3	1	8	-9	-4
CCn1c(SCc2ccccc2)nnc1-c1cccnc1	3	0	0	-9	-4
O=S(=O)(NCc1ccccc1)c1ccc(S(=O)(=O)N(Cc2ccccn2)Cc2ccco2)cc1	-11	-1	26	-34*	-2
COC(=O)CCCC(=O)N1CCCC(C(=O)c2ccc(-c3ccccc3)cc2)C1 (centres undefined)	-9	-1	4	-30*	3
COc1ccc(CNC(=O)c2ccc3nc(CCc4ccccc4)oc3c2)cc1	-3	2	53*	-3	2
CCCOc1ccc(C(=O)Nc2ccc(NC(=O)c3ccccc3)c(C)c2)cc1	-3	-1	-1	-25	-3
CCCc1cc(=O)n2[nH]c(NCc3c(F)cccc3Cl)nc2n1	-1	0	0	-30*!	-1
O=C(COC(=O)Cn1nc(-c2ccccc2)oc1=O)Nc1ccc(F)cc1	-5	-1	3	-34*	5
COc1cccc(CNCc2ccccn2)c1OC	-11	1	3	-23	-8
Cc1cccc(N2CCN(C(=O)CCn3c(=O)[nH]c4ccsc4c3=O)CC2C)c1 (centres undefined)	-6	-2	-4	-13	32*
CC1CN(C(C)C(=O)NC(c2ccccc2)c2ccccc2)CC(C)O1 (centres undefined)	5	0	0	-6	-5
COc1ccc(NC(=O)CC2C(=O)N(c3ccccc3)C(=O)N2Cc2cccnc2)cc1 (centres undefined)	-3	0	2	-4	3
COc1ccccc1NC(=O)C/C(C)=N/NC(=O)c1ccccn1	-2	1	0	-38*	-7
O=C1C2CCCCN2C(=O)N1CCCCN1CCN(c2cccc(Cl)c2)CC1 (centres undefined)	-22	1	2	-39*	32*
CCCc1cc(=O)[nH]c2nnc(SCC(=O)N3CC(C)OC(C)C3)n12 (centres undefined)	-2	0	3	-65*	2
Cc1cc(C)cc(OC(C)C(=O)Nc2c(C(=O)c3ccccc3)oc3ccccc23)c1 (centres undefined)	-4	2	2	1	-7
O=C(c1ccc(F)cc1)N1CCN(Cc2ccccc2)CC1	-4	0	4	-3	2
O=C(Nc1nc(-c2ccc(F)cc2)cs1)C1CCN(C(=O)c2ccc(F)cc2)CC1	-5	0	10	-40*	-5
O=[N+]([O-])c1ccc(N2CCN(Cc3cccc([N+](=O)[O-])c3)CC2)cc1	-8	0	-2	-40*	6
SMILES	D1 PAM	TRHR ag	D1 ag	D1 antag	TRHR PAM
CCOC(=O)c1[nH]cnc1C(=O)N1CCN(C(=O)OC(C)(C)C)CC1	-4	0	-3	·	1
O=C(Nc1ccc(Cl)cc1)c1ccc2c(=O)n3c(nc2c1)CCCCC3	-16	-1	12	-59*	-8
O=C(C1CCN(S(=O)(=O)c2cccs2)CC1)N1CCN(c2ccccc2F)CC1	2	-1	0	-15	9
COC(=O)c1sc2ncn(CC(=O)NCCc3ccc(OC)c(OC)c3)c(=O)c2c1C	-2	0	4	5	-3
CC(=O)Nc1cc(C(F)(F)F)ccc1Oc1cccc(Br)c1	-12	-1	30*	-5	3
CCCc1cc(C(=O)NCc2ccccc2)no1	-5	0	-1	-6	-2
N=c1c2c(n(Cc3ccc(F)cc3)c3c1CCC3)CCCC2	-9	0	3	-30*	-2
